Sampled rows, rich in hits. Any-hit rate of the full collection: about 4.5%.
HDAC3 inh: HDAC3 deacetylase inhibitors, primary screen, biochemical, fluorescence, cell-free homogeneous | Histone deacetylase 3 (Homo sapiens), O15379 | recombinant HDAC3, fluorogenic peptide/trypsin coupled | inhibition, % at 8.3 µM | 320,000 compounds, 0.15% hits; in the data active = inhibition above about 26%, passing the limit was not always enough; inconclusive = no clear call, values can overlap the other calls
Efflux pump mplx: inhibitors of Candida efflux pumps in yeast, primary screen, S. cerevisiae, Nile Red, multiplex; 330,000 compounds, 0.44% hits; S. cerevisiae Candida pump triplex; inhibition, % at 10 µM;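 active = plate passing quality check with inhibition over a set limit, or well fluorescence over plate mean plus 4 SD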;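 note: Nile Red retained in pooled yeast measured as flow cytometry median fluorescence; 0% = buffer negative control and 100% = Enniatin B positive control; higher means more Nile Red kept so more efflux inhibition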
GRK2 inh: compounds blocking aptamer binding on GRK2 – biochemical, human GRK2, bead flow cytometry, HTS, primary screen; inhibition of aptamer binding, % at 10 µM; 330,000 compounds, 0.59% hits; Beta-adrenergic receptor kinase 1 (Homo sapiens), P25098; FAM-aptamer displacement from GRK2;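 active = inhibition of aptamer binding above 40%, roughly 3 SD of noise, on plates passing a quality check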;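 note: median bead fluorescence of bound FAM aptamer so fluorescent compounds give negative values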
Target sequence (P25098 whole entry, looked up): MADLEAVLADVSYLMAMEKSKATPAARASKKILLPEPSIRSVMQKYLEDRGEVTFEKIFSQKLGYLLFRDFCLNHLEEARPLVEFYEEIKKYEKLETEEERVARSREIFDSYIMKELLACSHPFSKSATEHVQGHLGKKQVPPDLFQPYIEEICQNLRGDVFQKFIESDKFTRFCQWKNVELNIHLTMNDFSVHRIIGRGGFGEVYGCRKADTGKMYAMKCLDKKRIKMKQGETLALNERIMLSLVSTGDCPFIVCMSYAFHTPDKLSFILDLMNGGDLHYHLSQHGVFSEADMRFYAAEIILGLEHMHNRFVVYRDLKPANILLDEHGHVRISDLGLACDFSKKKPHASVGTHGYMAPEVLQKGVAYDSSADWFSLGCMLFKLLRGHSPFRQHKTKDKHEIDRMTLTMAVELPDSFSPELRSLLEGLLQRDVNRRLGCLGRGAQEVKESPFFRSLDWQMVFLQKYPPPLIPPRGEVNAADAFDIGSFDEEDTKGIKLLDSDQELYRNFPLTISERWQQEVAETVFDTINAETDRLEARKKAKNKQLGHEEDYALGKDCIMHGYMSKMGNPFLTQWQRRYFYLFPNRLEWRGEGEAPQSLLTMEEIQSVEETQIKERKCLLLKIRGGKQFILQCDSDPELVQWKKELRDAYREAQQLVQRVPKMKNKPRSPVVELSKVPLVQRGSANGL
ALR H2O2 inh: inhibitors of human ALR sulfhydryl oxidase, primary screen, biochemical, H2O2 detection, HRP-luminol luminescence, single point. AID 485317, 2010. inhibition, % (no concentration beside the values). purified ALR, DTT oxidation. FAD-linked sulfhydryl oxidase ALR (Homo sapiens), P55789. 290,000 compounds, 3.8% hits;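 active = mean replicate inhibition above about 79%, with every replicate also reaching it, limit read from the data; inconclusive = only one of the two criteria met; inactive = mean below limit and not every replicate reaching it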
Rce1 inh: yeast Rce1p protease inhibitors, primary screen, biochemical, fluorescence, cell-free homogeneous; 290,000 compounds, 0.27% hits; yeast membranes, quenched prenylated peptide cleavage fluorescence; AID 2563, 2010; calls only;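 active = fall in fluorescence gain of 50% or more versus controls, with final raw signal at or below 3038400; inconclusive = same 50% fall but final raw signal above 3038400; inactive = fall in fluorescence gain under 50%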;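 note: plate controls were neutral control wells for no effect and wells lacking membranes for full effect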
Rtt109 HAT inh: inhibitors of C. albicans Rtt109/Vps75 HAT, primary screen, biochemical, ThioGlo CoA-SH fluorescence, plate reader. inhibition, % at 34.9 µM. 330,000 compounds, 0.16% hits. purified Rtt109/Vps75, 4 h. AID 540336, 2011;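 active = inhibition of at least 50% in every replicate; inconclusive = best replicate reaches 50% inhibition but some replicates fall short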
Active calls of the source: *; i = inactive; ? = inconclusive; . = not tested or not shown; + = active, no number.

SMILES	HDAC3 inh	Efflux pump mplx	GRK2 inh	ALR H2O2 inh	Rce1 inh	Rtt109 HAT inh
O=C(Nc1ccccc1N1CCCC1)c1ccccc1F	6.7	-0.1	1.0	98.4*	i	-3.4
Cc1oc(-c2cccc(Cl)c2)nc1CS(=O)(=O)CC(=O)NCc1ccco1	-0.8	0.1	3.0	-12.3	i	4.8
COc1ccccc1CCC(=O)N1CCN(S(=O)(=O)c2cccc(F)c2)CC1	-5.3	0.1	0.0	-2.1	i	2.2
COc1ccc(C2c3c(ncn(CCN4CCOCC4)c3=N)Oc3ccc4ccccc4c32)cc1 (stereo not drawn)	2.8	0.1	0.0	-42.4	+	1.4
CC1CCC2(CC1)NC(=O)N(CC(=O)N1CCN(S(=O)(=O)c3ccc4c(c3)CCC4)CC1)C2=O (stereo not drawn)	0.1	0.1	0.0	11.3	.	10.2
O=c1cc(-c2ccc(O)cc2)oc2c(O)c(O)c(O)c(O)c12	5.4	0.0	4.0	86.4*	.	5.3
Oc1ccc(Br)cc1CN1CCCCCCC1	4.8	0.2	3.0	98.8*	i	-1.7
COc1ccc(S(=O)(=O)n2nc(-c3ccc(Cl)cc3)cc2N)cc1	11.5	0.3	3.0	-6.6	i	26.5
CN(C)c1ccc2c3c(ccc(N(C)C)c13)C(=O)OC2	2.0	-0.1	2.0	79.8*	i	.
CCOC(=O)C(=CNc1ccc(Oc2cncc(Cl)c2)nc1)C(=O)OCC	-0.2	0.0	2.0	-0.6	i	12.5
CCOC(=O)c1ccc(N[C@@H]2CCN3C(=O)c4ccccc4[C@@H]3C[C@H]2O)cc1	.	0.0	0.0	.	.	2.4
COc1ccc(-c2nc(CC(=O)O)cs2)cc1OC	-49.7	0.1	0.0	0.7	+	.
COc1cccc(CC(=O)Nc2ccccc2N2CCCC2)c1	-20.4	-0.1	0.0	98.0*	i	4.3
Cn1c(=O)[nH]c(=O)c2c1nc(Br)n2CC(O)COCc1ccccc1 (stereo not drawn)	2.3	0.1	0.0	91.0*	i	7.6
O=C(Nc1ccc(Oc2ccc(C(=O)O)c(C(=O)O)c2)cc1)c1cccs1	-1.1	-0.1	0.0	.	i	-3.4
CCNC(=O)N(C)C[C@H]1N[C@@](C)(C(=O)OC)[C@H]2C(=O)N(C)C(=O)[C@@H]12	-0.9	0.2	2.0	.	.	-3.0
Cc1c(NC(=O)c2ccc(C(=O)Nc3c(C)n(C)n(-c4ccccc4)c3=O)cc2)c(=O)n(-c2ccccc2)n1C	-3.3	0.0	0.0	-21.2	i	15.3
Cc1noc(NS(=O)(=O)c2ccc(N/C=C\C(=O)c3ccncc3)cc2)c1C	3.8	0.1	0.0	8.8	i	.
COc1cc(C2C(C#N)=C(N)N(c3ccc(F)cc3)C3=C2S(=O)(=O)CC3)ccc1O (stereo not drawn)	-5.0	0.0	0.0	88.4*	i	-3.9
COc1cc(/C=C/C(=O)OCC(=O)NNC(=O)c2cc(Cl)ccc2OC)ccc1O	1.0	0.4	0.0	19.0	.	5.4
Cc1cccc(-c2n[nH]c(=S)n2/N=C/C=C/c2ccco2)c1	1.5	0.1	.	97.2*	i	1.4
COc1ccc(Cn2nnnc2C(c2cccnc2)N2CCN(c3ccc(O)cc3)CC2)cc1 (stereo not drawn)	-7.8	-0.1	5.0	98.4*	i	-1.2
COc1c2c(c(CCC(=O)O)c3c1C=CC(C)(C)O3)OC(C)(C)C=C2	.	.	.	.	.	-2.0
COC(=O)c1ccc(Sc2ccc(C)cc2)c(N)c1	1.3	0.1	2.0	-6.8	i	-3.0
O=C(O)c1ccc(N/N=C/c2ccc(-c3ccccc3)cc2)cc1	.	.	.	.	i	24.4
SMILES	HDAC3 inh	Efflux pump mplx	GRK2 inh	ALR H2O2 inh	Rce1 inh	Rtt109 HAT inh
C=CCOc1ccc(/C=C2/C(=N)N3N=C(CC(=O)N4CCCC4)SC3=NC2=O)cc1OC	-0.8	0.1	2.0	98.8*	i	3.2
Oc1ccccc1N1CCN(CC(O)COCc2ccccc2Cl)CC1 (stereo not drawn)	-2.4	0.0	0.0	99.0*	i	.
COc1ccc(-c2cc(C(F)(F)F)nc(SCC(=O)NCc3cnn(C)c3C)n2)cc1OC	-2.9	0.0	5.0	1.4	+	-7.9
CCCn1c(=O)n(C)c(=O)c2c(SC(C)C(=O)NCC3CCCO3)nc(CC(C)C)nc21 (stereo not drawn)	1.6	0.0	2.0	-0.6	i	-0.2
CCOC(=O)C1CCN(Cc2oc(CO)cc(=O)c2O)CC1	0.5	0.1	0.0	90.8*	.	-2.2
COc1cccc(C(C2=C(O)CC(C)(C)CC2=O)C2C(=O)CC(C)(C)CC2=O)c1 (stereo not drawn)	-2.5	0.0	0.0	97.9*	i	9.3
Cc1c[n+]([O-])cc(C)c1[N+](=O)[O-]	.	.	.	.	.	-7.0
O=C(CSc1nc(=O)n(CCCN2CCOCC2)c2c1CCCC2)Nc1ccc(F)c(F)c1	-2.0	-0.1	3.0	10.0	i	-1.7
COC(=O)[C@@]12CCCCN1[C@H](c1ccc(-c3cccc(Cl)c3)cc1)[C@@H]1C(=O)N(C)C(=O)[C@@H]12	-3.4	-0.2	0.0	0.9	.	-6.7
COc1cccc(/C=N/NC(=O)CSCC(=O)Nc2ccccc2)c1O	1.0	-0.1	4.0	91.4*	i	2.7
Cn1c(C(=O)N2CCC(C(=O)NCc3ccccc3)CC2)cc2sccc21	1.1	0.0	4.0	0.7	i	-3.2
COc1cc(/C=N/n2c(C3CCCCC3)n[nH]c2=S)cc(OC)c1O	-2.6	0.0	0.0	99.1*	i	-2.7
CCOC(=O)c1c(S(=O)(=O)NCC(=O)Nc2ccc(OC)cc2)c(C)n(C)c1C	4.6	0.0	0.0	-7.7	i	-5.6
O=C(OCCc1cc2ccccc2c(=O)o1)N1CCOCC1	-0.2	0.2	0.0	-3.6	.	6.9
CCOC(=O)c1ccc2ncc(C(=O)OCC)c(Nc3ccc(N4CCOCC4)cc3)c2c1	2.9	-0.1	3.0	6.4	i	-2.4
COC(=O)C1=NNC2(c3ccc(Cl)cc3)C(=O)N(c3ccccc3)C(=O)C12 (stereo not drawn)	34.1*	0.0	0.0	.	i	-0.3
NC(=O)c1cc([N+](=O)[O-])ccc1NCCN1C(=O)c2ccccc2C1=O	-5.5	0.1	0.0	-4.4	i	.
COc1ccccc1NC(=O)CSC1=NC(=O)C(Cc2ccccc2)C(=O)N1 (stereo not drawn)	0.0	0.0	0.0	98.8*	i	12.2
O=C(CC(=O)N/N=C/c1ccc(O)cc1)N/N=C/c1ccc(O)cc1	8.6	0.0	0.0	98.9*	i	2.6
Cc1cc(C)cc(NS(=O)(=O)c2c(C(=O)N3CCOCC3)c(C)n(C)c2C)c1	-1.0	0.1	0.0	-0.5	i	-2.8
COc1cc(/C=N/NC(=S)NCCN2CCOCC2)ccc1O	10.4	-0.2	0.0	99.0*	i	-0.6
